# According to PubChem BioAssay AID504339 (National Center for Advancing Translational Sciences (NCATS), 2011):
# Out of some 390,000 compounds screened, about 17,000 (4.4%) were called active. About 8% were inconclusive and are not listed. The call rests on the fitted dose curve; in most records, active means well fitted inhibition curve with a large enough effect; inconclusive means small, poorly fitted or top-dose-only effect; inactive means no such curve, though single readings can be large or run the other way. Only a selection was taken, and actives are over-represented in it overall.
# Molecular target: Lysine-specific demethylase 4A (Homo sapiens) (UniProt O75164)
# Assay: qHTS Assay for Inhibitors of JMJD2A-Tudor Domain; further: nearly all actives have a fitted effect of over 50% in size
# Conditions: AlphaScreen JMJD2A-Tudor / H3K4me3 peptide binding; series mostly up to 114 µM; activity change, negative = inhibition: at the top concentration
# On the % scale 0 is the no-effect control and ±100 the full control effect; potency means the concentration at half of the fitted maximal effect.
# Lysine-specific demethylase 4A (Homo sapiens), sequence (O75164 whole entry, looked up, the tested form may be a part): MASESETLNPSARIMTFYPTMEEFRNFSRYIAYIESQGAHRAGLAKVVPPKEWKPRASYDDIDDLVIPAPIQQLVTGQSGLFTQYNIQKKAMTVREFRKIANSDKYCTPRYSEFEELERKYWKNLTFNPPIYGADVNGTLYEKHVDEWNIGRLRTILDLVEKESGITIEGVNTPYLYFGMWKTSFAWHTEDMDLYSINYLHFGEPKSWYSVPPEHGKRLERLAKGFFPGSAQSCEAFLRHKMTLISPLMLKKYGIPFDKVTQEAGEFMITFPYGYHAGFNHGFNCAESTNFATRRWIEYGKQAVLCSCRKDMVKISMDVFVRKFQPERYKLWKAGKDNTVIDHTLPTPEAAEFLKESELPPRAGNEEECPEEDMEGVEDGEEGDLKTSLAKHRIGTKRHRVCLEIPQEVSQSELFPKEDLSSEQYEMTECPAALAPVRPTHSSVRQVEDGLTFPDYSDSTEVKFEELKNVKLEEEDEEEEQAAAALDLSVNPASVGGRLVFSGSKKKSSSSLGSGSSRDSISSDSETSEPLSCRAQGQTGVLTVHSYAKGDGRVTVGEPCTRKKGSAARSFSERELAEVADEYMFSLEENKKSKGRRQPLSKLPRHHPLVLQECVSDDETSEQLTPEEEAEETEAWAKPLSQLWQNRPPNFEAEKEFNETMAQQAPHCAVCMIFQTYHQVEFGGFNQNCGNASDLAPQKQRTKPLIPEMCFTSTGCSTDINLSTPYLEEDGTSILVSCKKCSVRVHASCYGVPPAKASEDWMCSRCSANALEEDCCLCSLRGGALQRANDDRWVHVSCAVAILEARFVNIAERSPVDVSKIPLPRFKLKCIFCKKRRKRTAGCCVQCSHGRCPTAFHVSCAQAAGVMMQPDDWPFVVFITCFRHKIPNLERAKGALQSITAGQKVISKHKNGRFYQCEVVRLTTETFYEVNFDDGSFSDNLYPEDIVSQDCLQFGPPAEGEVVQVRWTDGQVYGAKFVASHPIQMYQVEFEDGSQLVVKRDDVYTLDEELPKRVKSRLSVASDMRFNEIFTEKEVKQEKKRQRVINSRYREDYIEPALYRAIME
SMILES,"activity change, negative = inhibition",Potency
CCC(C(=O)Nc1cccc(-c2nc3cccnc3s2)c1C)c1ccccc1 (configuration not stated),-18.5% (inactive),–
CCOc1ccc(/C=C(/C#N)c2nnc(N3CCOCC3)n2-c2ccccc2)cc1OC,-20.7% (inactive),–
Cc1ccccc1Nc1nc(N)nc(CN2CCN(c3ccccn3)CC2)n1,–,56.2 µM (active)
O=C(CN1C(=O)/C(=C\c2ccc(C(F)(F)F)cc2)Sc2ccccc21)NCc1ccco1,-13.2% (inactive),–
O=S(=O)(c1ccccc1)N1CCc2ccccc21,11.8% (inactive),–
O=[N+]([O-])c1ccccc1OCCCCN1CCCCC1,-20.3% (inactive),–
Cc1ccc(-n2ncc(C(=O)N(C)Cc3ccccc3)c2-n2cccc2)cc1,-24.5% (inactive),–
CC(C)S(=O)(=O)c1oc(-c2ccc(F)cc2)nc1S(=O)(=O)c1ccc(F)cc1,-11.1% (inactive),–
O=C(C1CCCN(S(=O)(=O)c2ccc([N+](=O)[O-])cc2)C1)N1CCCCC1 (configuration not stated),-6.21% (inactive),–
CCOc1cccc2c1N[C@@H](c1ccc(C(=O)O)cc1)[C@H]1CC=C[C@@H]21,–,22.4 µM (active)
Cc1nnc(C)n1-c1ccc(C(=O)Nc2cccc(Br)c2)cc1,-7.42% (inactive),–
Cc1ccc(Cl)cc1N1CCN(C(=O)CN2C(=O)COc3ccc(S(=O)(=O)N4CCOCC4)cc32)CC1,-1.32% (inactive),–
CC1=C(C)CC2C(=O)N(c3cccc4ccccc34)C(=O)C2C1 (configuration not stated),–,56.2 µM (active)
Cc1nn(-c2ccccc2)c(Cl)c1/C=N/NC(=O)c1nn(C)cc1[N+](=O)[O-],15.2% (inactive),–
Cc1ccc(NC(=S)N(CCCN2CCC(C)CC2)Cc2ccco2)cc1,-28.5% (inactive),–
O=C(COc1ccccc1F)Nc1nc(-c2ccccn2)cs1,–,79.4 µM (active)
COc1ccc(CCNC(=O)Cn2c(=O)n(-c3ccccc3)c(=O)c3c(C)c(C)sc32)cc1OC,-16.7% (inactive),–
Cc1ccc(OCCSc2nc(-c3cccs3)nc3cc(=O)[nH]n23)cc1Cl,-29.2% (inactive),–
COc1ccc(N2C(=O)CS(=O)(=O)C23C(=O)N(Cc2ccc(C)cc2)c2ccccc23)cc1Cl (configuration not stated),-16.8% (inactive),–
CN1CCN(c2oc(-c3ccc(COc4ccc(Cl)cc4)o3)nc2C#N)CC1,–,39.8 µM (active)
CCCCN(C)S(=O)(=O)c1ccc(C(=O)Nc2sc3c(c2C(N)=O)CC(C)(C)NC3(C)C)cc1,-27.5% (inactive),–

SMILES,"activity change, negative = inhibition",Potency
Cc1cc(Br)ccc1NC(=O)Cn1cnc2sc(C)c(S(=O)(=O)N3CCN(C)CC3)c2c1=O,-7.85% (inactive),–
O=C(O)c1ccccc1N=N/C(=N/Nc1cc(S(=O)(=O)O)ccc1O)c1ccccc1,–,12.6 µM (active)
COc1ccc(CN2CCNC(=O)C2CC(=O)N(C)Cc2ccccn2)cc1OC (configuration not stated),–,14.1 µM (active)
Cc1c(Cl)cccc1NC(=O)C1CCCN(C(=O)c2cnn(-c3ccccc3)c2-n2cccc2)C1 (configuration not stated),-23.2% (inactive),–
Cc1nc(Nc2ccc3c(c2)OCCO3)c2nnn(Cc3ccccc3Cl)c2n1,-26% (inactive),–
O=C1CC(Sc2ncn[nH]2)C(=O)N1c1ccccc1 (configuration not stated),–,39.8 µM (active)
Cc1cccc(OCC(=O)NCC(=O)N/N=C/c2ccc(N(C)C)cc2)c1,-14% (inactive),–
Cc1cc(C)n(-c2ccc(NC(=O)C3CCCCN3C(=O)c3cccs3)cc2)n1 (configuration not stated),-13.1% (inactive),–
CN(C)c1ccc(C(=S)N2CCN(C(=S)Nc3ccc(Cl)cc3)CC2)cc1,–,28.2 µM (active)
CSCCC(NC(=O)c1ccco1)C(=O)Nc1cc(C)ccn1 (configuration not stated),-4.14% (inactive),–
CCOC(=O)c1ccc(NC(=O)c2csc3c2CCCCC3)cc1,6.91% (inactive),–
Cc1cccc(NC(=O)c2cc3c(C)nn(-c4ccccc4)c3s2)c1,0.687% (inactive),–
CCOC(=O)C1CCCN(C(=O)Cn2ncc3c(C)n(Cc4ccc(F)cc4)c(C)c3c2=O)C1 (configuration not stated),-21.8% (inactive),–
Cc1ccc(CNC(=O)CCc2c(C)nn(-c3ccc(N4CCCC4)nn3)c2C)cc1,-14.3% (inactive),–
Oc1ccccc1-c1nc(/C=C/c2ccc(F)cc2)no1,-4.81% (inactive),–
CCC(c1nnnn1C1CCCC1)N1CCN(C(=O)c2ccco2)CC1 (configuration not stated),-20.8% (inactive),–
CCc1ccccc1NC(=O)Cc1ccc(NC(=O)N2CCCCc3ccccc32)cc1,-15% (inactive),–
COc1ccc(C(=O)NC(=O)CSc2nnc(-c3ccco3)n2-c2ccccc2)cc1,-4.05% (inactive),–
CNC(=O)CN1C(=O)c2cccnc2Sc2ccccc21,-12.7% (inactive),–
Nc1nnnn1/N=C/c1cccs1,-10.4% (inactive),–
Cc1csc(Nc2ccc(Cl)cc2)[n+]1-c1ccc(Cl)cc1,–,14.1 µM (active)

SMILES,"activity change, negative = inhibition",Potency
CCOCCCNC(=O)c1ccc2nc(CCc3ccccc3)oc2c1,-25.6% (inactive),–
COc1ccc2c(c1OC)C(=O)N(c1ncn[nH]1)C2,–,39.8 µM (active)
COc1ccc(N2CCN(C(=O)C3CCN(C(=O)c4ccccc4Cl)CC3)CC2)cc1,-15.7% (inactive),–
COc1ccc(N2CCN(C(=O)CN3C(=O)COc4ccccc43)CC2)cc1,-15% (inactive),–
Cc1ccccc1C(=O)N1CCN(c2ccc(NC(=O)c3cccs3)cc2)CC1,-29.7% (inactive),–
Cc1nnc(N2CCC(C(=O)Nc3ccc(F)cc3)CC2)c2nn(-c3ccc(Cl)cc3)c(C)c12,5.17% (inactive),–
Cc1ccccc1Cn1nc(C)c(NC(=O)c2cc(-c3ccc(F)cc3)on2)c1C,-2.73% (inactive),–
Cc1cccc(C(=O)NCCc2nc3ccccc3n2Cc2ccccc2Cl)c1,1.68% (inactive),–
CCOc1ccc(-n2c(SCC(=O)NCc3ccccc3)nc3n[nH]c(C)c3c2=N)cc1,-6.09% (inactive),–
CC1=C(c2ccc(C)c(C)c2)S(=O)(=O)NC1=NCc1ccccc1Cl,-22.5% (inactive),–
COc1ccc(OCCCC(=O)Oc2ccc(OC)cc2)cc1,-6.34% (inactive),–
Cc1ccc(N2C(=O)CC(Nc3cccc4ccccc34)C2=O)cc1 (configuration not stated),-16.5% (inactive),–
COc1cc2[nH]c(=O)n(Cc3ccc(C(=O)NCc4ccc(C)cc4)cc3)c(=O)c2cc1OC,-8.53% (inactive),–
COc1cccc(N=C2SC(C(=O)Nc3cccc(Cl)c3)CC(=O)N2C)c1 (configuration not stated),-17% (inactive),–
CC(=O)N1c2ccc(S(=O)(=O)N3CCCCCC3)cc2CC1C(=O)NCc1ccccc1C (configuration not stated),-4.97% (inactive),–
CN(C)CCCn1c(=O)n(Cc2ccccc2)c(=O)c2c3c(sc21)CCCCC3,-23.7% (inactive),–
Cc1ccc(SCC(=O)Nc2ccc3oc(-c4ccccc4C)nc3c2)cc1,13.9% (inactive),–
CC1=C(c2ccc(Cl)cc2)S(=O)(=O)N=C1N1CCN(c2cc(C)ccc2C)CC1,-15.2% (inactive),–
COC(C(=O)Nc1ccc(C(C)=O)cc1)c1ccccc1 (configuration not stated),-6.88% (inactive),–
CCCCN(C)CCC(=O)Nc1ccc(Cl)cc1,11% [at 57.1 µM] (inactive),–
